Screening data deposited in PubChem BioAssay by National Center for Advancing Translational Sciences (NCATS).
The list is not random: actives were taken first. Their share in the collection is about 19%.
SARS PLP yeast = qHTS of Yeast-based Assay for SARS-CoV PLP. hit rate 0.19% among 330,000. AID 485353, 2010. S. cerevisiae expressing SARS-CoV PLpro, growth rescue. Potency, µM (series often up to 32.9 µM), without a hit: at the top dose activity, positive = growth rescue, most hits filed as activators; calls by dose curve; note: potency is the fitted concentration of half-maximal effect; 0% is about no effect; nearly all actives have a fitted effect of over 55% in size
Shiga inhibitor = A qHTS for Small Molecule Inhibitors of Shiga Toxin | inhibition, % at 38.7 µM | Vero cells, Shiga toxin protein synthesis inhibition reporter | hit rate 9.2% among 290,000; in the data active = inhibition mostly above about 28%, no sharp cut-off; inactive = mostly below about 43%; note: 0% is about no effect
Pf growth 48h = Primary qHTS for delayed death inhibitors of the malarial parasite plastid, 48 hour incubation; Potency, µM (top dose mostly 28.7 µM), inactives show top-dose activity change, negative = inhibition, actives largely listed as inhibitors; hit rate 5.9% among 310,000; AID 504832, 2011; P. falciparum luciferase growth in erythrocytes, 48 h; note: potency is the fitted concentration of half-maximal effect; % is set by controls: 0 for no effect and ±100 for the full control effect
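Firefly luciferase activity from engineered P. falciparum reports growth; inhibitors lower the luminescent signal. Cultures contained 2% hematocrit erythrocytes at 0.1% final parasitemia.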
Pf growth 96h = Primary qHTS for delayed death inhibitors of the malarial parasite plastid, 96 hour incubation; AID 504834, 2011; hit rate 6.9% among 320,000; Potency, µM (top dose mostly 28.7 µM), for inactives: at the highest dose activity change, negative = inhibition, most hits filed as inhibitors; P. falciparum luciferase reporter growth, 96 h; note: potency is the fitted concentration of half-maximal effect; % is set by controls: 0 for no effect and ±100 for the full control effect
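Plates of compound plus infected erythrocytes (2% hematocrit, 0.05% parasitemia final) incubate 96 hours, 37 C, 5% CO2. Detection reagent added; reduced luminescence from the parasites' luciferase reporter flags inhibition.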
CHX counter = Cycloheximide Counterscreen for Small Molecule Inhibitors of Shiga Toxin; cell reporter, cycloheximide protein synthesis inhibition counterscreen; max response, %; hit rate 12% among 300,000; AID 2314, 2010; in the data active = max response mostly above about 13%, no sharp cut-off; inactive = mostly below about 14%; note: read at 38.3 µM for the half of the compounds with a filed dose; 0% is about no effect
AMA1 RON2 block = qHTS for Inhibitors of AMA1-RON; Towards Development of Antimalarial Drug Lead: Primary Screen; AlphaScreen AMA1-biotinylated RON2 peptide binding; Potency, µM (titrated, usually from 58.2 µM), for the others: at the highest dose activity change, negative = inhibition, usual class: inhibitors; hit rate 0.2% among 360,000;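 note: potency is the fitted concentration of half-maximal effect; 0% = vehicle wells and -100% = peptide control; nearly all actives have a fitted effect of over 45% in size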
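AMA1 (3D7) with his tag at 25 nM final met compounds first, then biotinylated RON2 peptide at 25 nM; detection used donor plus acceptor beads, 10 µg/mL apiece, read by AlphaScreen after 30 min at room temperature.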
Starred values were filed as active, the others as inactive; ? = inconclusive; nt = no result shown; + = active, no number; [ ] = dose if it differs, or a comment. Unless noted, calls come from the whole dose curve; as a rule, active = well fitted curve in the direction sought with a large enough effect; inconclusive = small, poorly fitted or top-dose-only effect, or another doubt; inactive = no such curve, though single readings can be large; an effect the other way counts as inactive or inconclusive.

SMILES	SARS PLP yeast	Shiga inhibitor	Pf growth 48h	Pf growth 96h	CHX counter	AMA1 RON2 block
Cc1nc2ccccc2c(=O)n1/N=C/c1cccnc1	-8.3%	-11.3	nt	-0.6%	2.3	16.0%
CCOc1ccc(NC(=S)NCc2ccc3c(c2)OCO3)cc1	-2.2%	22.5	?	?	9.1*	-10.5%
CCn1nnnc1SCC(=O)Nc1nc2ccccc2s1	0.2%	9.8	16.7%	-11.8%	21.4*	-7.8%
COCCN1CC(=O)N2C(c3cccc(C)c3)c3[nH]c4ccccc4c3C[C@H]2C1=O (stereo partly drawn)	1.4%	4.9	13.1µM*	11.7µM*	-7.7	-3.8%
CCCC(=O)NC(c1ccc(Cl)cc1)c1ccc2cccnc2c1O (stereo not drawn)	-17.3%	-7.3	?	-0.8%	1.1	48.6%
CCS(=O)(=O)n1nc(-c2ccc(Cl)cc2)nc1SCc1ccccc1	-81.9%	59.8*	188.1%	117.2%	19.0*	6.3%
COc1ccc(OC)c(NC(=O)c2cccc(NC(=O)c3ccccc3C(=O)O)c2)c1	0.8%	9.9	nt	23.6%	-0.9	3.6%
CC(NC(=O)c1ccc(OC2CCN(C(=O)c3cccnc3)CC2)cc1)C1CC1 (stereo not drawn)	-1.3%	-7.6	17.8%	11.7µM*	-2.9	-1.2%
Cc1cc(S(=O)(=O)Nc2ccc(C(=O)NCC(c3ccco3)N3CCCCC3)cc2)ccc1F (stereo not drawn)	0.6%	nt	?	?	nt	-16.3%
Cc1ccc(S(=O)(=O)CCC(=O)Nc2nc(C(C)(C)C)cs2)cc1	3.2%	5.1	5.8%	29.9%	0.5	-0.7%
Cc1nc(C)c(-c2csc(Nc3ccc(N)cc3)n2)s1	-9.7%	68.7*	18.7%	33.8%	34.7*	2.5%
CN(C)C(CNC(=O)CCNC(=O)c1ccc(Cl)cc1)c1ccco1 (stereo not drawn)	nt	nt	16.3%	2.4%	nt	4.7%
CCC(C)NS(=O)(=O)c1ccc(S(=O)(=O)N2CCCC3(CCCCC3)C2)cc1 (stereo not drawn)	-1.0%	-11.0	?	nt	-1.9	-7.9%
CCCCOCCOCCOCc1cc2c(cc1CCC)OCO2	nt	nt	-6.7%	-4.0%	nt	nt
N#CCCN(C(=O)COC(=O)CCc1nc2ccccc2c(=O)[nH]1)c1ccc(F)cc1	-5.4%	nt	-12.2%	-19.9%	nt	0.7%
COC(=O)c1ccc([N+](=O)[O-])cc1N1C(=O)C2C3CCC(C3)C2C1=O (stereo not drawn)	-0.2%	-10.3	5.8%	86.7%[5.75 µM]	2.3	-4.4%
Nc1cc(=O)[nH]c(=O)n1CC1CC1	2.7%	-3.1	7.9%	4.8%	-3.2	-4.9%
COCCN(C(=O)c1ccc(N(C)S(=O)(=O)c2ccc(C)cc2)cc1)c1c(N)n(CC(C)C)c(=O)[nH]c1=O	nt	nt	nt	nt	nt	4.8%
CC(=O)Nc1cccc(-c2ccnc3c2CC(C(=O)NCc2ccc(N4CCN(C)CC4)cc2)O3)c1 (stereo not drawn)	nt	nt	nt	nt	nt	-13.0%
O=C(Cn1nnc(-c2ccccc2)n1)Nc1cccc(S(=O)(=O)N2CCCC2)c1	2.4%	nt	-57.6%	?	nt	-9.7%
CC(C)OCCCN1CC(=O)N2C(c3ccccc3)c3[nH]c4ccccc4c3C[C@H]2C1=O (stereo partly drawn)	-2.8%	55.8*	9.28µM*	?	20.9*	-5.6%
O=C(C[n+]1ccccc1)Nc1ccccc1C(=O)O	-0.3%	15.3	6.8%	-27.1%	1.9	-6.3%
COc1cccc(NC(=S)NCc2ccccc2)c1	3.3%	33.0*	?	3.1%	21.7*	-1.0%
N#Cc1cccc(-c2nnc(SCc3ccccc3C#N)o2)c1	-9.7%	89.0*	30.3%	29.5%	45.8*	0.9%
Cc1ccn2cc(CCNC(=O)COc3ccccc3)nc2c1	-0.1%	-1.4	3.4%	7.3%	-2.6	-4.1%
SMILES	SARS PLP yeast	Shiga inhibitor	Pf growth 48h	Pf growth 96h	CHX counter	AMA1 RON2 block
COc1ccccc1-n1ccnc(SCC(=O)NCc2ccccc2)c1=O	18.8%	nt	-6.4%	13.4%	nt	12.0%
CC(C)c1nnc(SCC(=O)Nc2ccc3c(c2)OCCO3)n1C	-0.4%	-6.4	9.7%	4.5%	3.7	-7.9%
O=C(CN1CCCC1)Nc1ccc(F)c(Cl)c1	0.1%	18.2	2.2%	?	-1.8	-12.6%
COc1ccc2oc(-c3ccccc3)c(C(=O)O)c2c1	-4.0%	7.7	12.5%	?	-6.0	3.7%
Cc1cc(CN(C)C(=O)c2cc(COc3ccc(F)cc3Cl)on2)n[nH]1	-0.8%	117.5*	3.6%	13.8%	33.0*	-0.6%
O=C(OCCN1CCCCC1)c1ccccc1Br	-1.5%	39.6	-13.0%[0.00184 µM]	48.2%	35.4*	-6.7%
CCN(CC)c1ccc(CNc2ccc(Br)cn2)cc1	-1.4%	87.9*	18.3%	?	33.1*	-16.9%
CCCC(c1nnnn1Cc1ccc(OC)cc1)N1CCN(c2ccccc2OC)CC1 (stereo not drawn)	-1.6%	9.1	10.4µM*	nt	-3.9	-14.9%
O=C(Nc1ccccc1)Nc1cnccn1	-1.1%	24.2*	6.3%	58.7%	15.2	-4.7%
Cc1cccc(-c2noc(CN(C)C(=O)c3ccco3)n2)c1	0.5%	154.0*	36.2%	-4.0%	30.3*	?
CCCCOc1ccc(C(=O)NNC(=O)C2C3CCC(C3)C2C(=O)O)cc1 (stereo not drawn)	-3.9%	71.9*	1.1%	-0.2%	39.7*	97.7%
COc1ccc([C@H]2CC(=O)C=C(c3cccc(C(C)C)c3)C2)cc1OC	-10.7%	nt	?	?	nt	-21.3%
COc1cccc(CN(C)C(=O)CN2C(=O)NC3(CCCc4ccccc43)C2=O)c1 (stereo not drawn)	1.4%	nt	?	?	nt	-0.1%[11.6 µM]
CC(C)C(=O)Nc1ccc2c(c1)C(=O)NC2=O	0.1%	-11.1	23.1%	-26.6%	-5.0	-4.2%
CC1=C(C(=O)N2CCCCCC2)CC(CC(=O)NCC2CCCCC2)C(=O)N1CCCN1CCCC1=O (stereo not drawn)	nt	nt	nt	nt	nt	2.6%
CSc1nc(N)nc(SCC(=O)Nc2ccc(Cl)cc2)c1C#N	12.1%	43.1*	-8.1%	-12.9%	20.3*	-13.0%
COc1ccccc1-[n+]1c(C)cc(/C=C2\Sc3ccccc3N2C)cc1C	-23.3%	23.5	0.928µM*	0.586µM*	32.3*	-0.7%
O=C(NNC(=O)c1ccccc1C(=O)O)c1ccc(-c2ccccc2)cc1	-3.1%	27.5	5.5%	8.6%	15.9	nt
COc1ccc(/C=N/c2nc3ccccc3n2C)cc1OC	5.1%	-10.1	1.1%	23.6%	27.1	-0.8%
COc1ccc(/C=N/NC(=O)OC(C)(C)C)cc1OC	16.1%	+	?	?	13.6*	14.3%
CCN1C(=O)[C@H]2[C@@H](c3ccc(-c4ccc(C(C)=O)cc4)c(OC)c3)N[C@@](Cc3ccccc3)(C(=O)OC)[C@H]2C1=O	-5.9%	nt	8.28µM*	9.28µM*	nt	-5.2%
Cc1ccc(S(=O)(=O)N2CCN(C(=O)c3ccc(OCc4c(C)noc4C)cc3)CC2)cc1	11.0%	-11.3	nt	0.0%	-2.9	-16.6%
O=C(Nc1ccccc1)Nc1nnc(Cc2ccc([N+](=O)[O-])cc2)s1	-2.1%	6.7	?	11.5%	13.7	2.2%
Cc1cc(C)cc(NC(=O)C(NCCN2CCOCC2)c2ccccc2)c1 (stereo not drawn)	-0.9%	4.3	-7.9%	-1.1%	-0.8	-4.1%
CC(=O)c1ccc(N2Cc3ccccc3/C2=N\C(=O)Nc2ccc(Cl)cc2)cc1	-20.2%	33.0*	68.9%	209.9%	43.2*	22.9%
